Laboratory results: the supplement of paper PMC10981050
Values joined by “and” are separate entries in the source; they are usually repeats but may differ in a detail not shown here. Equal entries are not always repeated. Structures can show the parent of a compound that is named as a salt.

Key:
Assay in all cases: cell viability relative to vehicle control; higher = less cytotoxic
Details in all cases: 10 µM
K562 = tested on: K562
Outline: (§1)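 Screening covered the Selleck bioactive, kinase and epigenetic probe libraries, less identity-inconsistent compounds, on CRISPR-edited mutant clones and isogenic wild-type clones of four leukaemia lines. Cells, at 2000 per well in 50 µL medium, received a single 10 µM acoustically dispensed dose. After 48 h the supernatant was removed and CellTiter-Glo luminescence was read. Viability was analysed in Genedata Screener as percent of the on-plate vehicle control.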

MARIMO = tested on: MARIMO
Outline: as §1

MOLM14 = tested on: MOLM14
Outline: as §1

OCI-AML2 = tested on: OCI-AML2
Outline: as §1

Compound	cell viability (K562; SRSF2 genotype: SRSF2 P95H/wt)	cell viability (K562; SRSF2 genotype: SRSF2 wt/wt)	cell viability (MARIMO; SRSF2 genotype: SRSF2 P95H/wt)	cell viability (MARIMO; SRSF2 genotype: SRSF2 wt/wt)	cell viability (MOLM14; SRSF2 genotype: SRSF2 P95H/wt)	cell viability (MOLM14; SRSF2 genotype: SRSF2 wt/wt)	cell viability (OCI-AML2; SRSF2 genotype: P95H/wt)	cell viability (OCI-AML2; SRSF2 genotype: wt/wt)
C=CC(=O)Nc1cccc(Nc2nc(Nc3ccc(N4CCN(C(C)=O)CC4)cc3OC)ncc2C(F)(F)F)c1 [Rociletinib (CO-1686, AVL-301)]	54.5% and 77.9%	68.3%	34.9%	29.4%	6.76%	11.9%	10.2%	19%
CN[C@@H](C)C(=O)N[C@H](C(=O)N1CCC[C@H]1C(=O)N[C@H]1c2ccccc2C[C@H]1OCC#CC#CCO[C@@H]1Cc2ccccc2[C@@H]1NC(=O)[C@@H]1CCCN1C(=O)[C@@H](NC(=O)[C@H](C)NC)C1CCCCC1)C1CCCCC1	0.57% and 0.73%	0.61%	0.76%	0.89%	0.51%	0.62%	0.56%	0.58%
Cc1[nH]nc2ccc(-c3cncc(OC[C@@H](N)Cc4ccccc4)c3)cc12	31.9% and 28.5%	26.3%	7.82%	5.76%	0.2%	0.05%	0.26%	6.55%
O=C(O)CNC(=O)c1ccccc1 [Hippuric acid]	103% and 104%	106%	101%	112%	98.4%	107%	103%	101%
C/C(=C\C(=O)OCCCCCCCCC(=O)O)C[C@@H]1OC[C@H](C[C@@H]2O[C@H]2[C@@H](C)[C@H](C)O)[C@@H](O)[C@H]1O [Mupirocin calcium]	90.7% and 86.2%	87.5%	84.3%	97.9%	94.2%	93.4%	97.3%	93.5%
O=C1c2c(O)cccc2C([C@@H]2O[C@H](CO)[C@@H](O)[C@H](O)[C@H]2O)c2cc(CO)cc(O)c21 (stereo not given in full) [Aloin (Barbaloin)]	105% and 104%	98.5%	105%	102%	109%	104%	98.1%	102%
CN1CCC(=C2c3ccccc3CCc3sccc32)CC1 [Pizotifen malate]	89.7% and 97%	95.2%	76.9%	83.8%	76.5%	90.1%	81.4%	83%
Nc1ccc(S(=O)(=O)Nc2ncccn2)cc1 [Sulfadiazine]	108% and 105%	108%	114%	110%	103%	108%	111%	110%
C/C=C(/C)C(=O)O[C@@H]1[C@H](OC(C)=O)c2c(ccc3ccc(=O)oc23)OC1(C)C [Praeruptorin A]	96.7% and 95.2%	100%	89.8%	101%	89%	94.8%	97.4%	104%
CN(C)c1cccc(-c2c3c(=O)n(-c4ccccc4Cl)[nH]c3cc(=O)n2C)c1	100% and 98.2%	101%	109%	126%	104%	99.7%	101%	114%
Cc1cccc(Nc2nc(N[C@@H]3CCCC[C@@H]3N)ncc2C(N)=O)c1	50.9% and 56.3%	63.7%	47.4%	44.7%	22%	20.7%	4.23%	14.4%
O=c1[nH]c(=O)n(C2CC(O)C(CO)O2)cc1I (stereo not given) [Idoxuridin]	86.7% and 92.3%	77%	102%	98.3%	80.5%	88.1%	83.3%	84.3%
Cc1nc2n(c(=O)c1CCN1CCC(c3noc4cc(F)ccc34)CC1)CCCC2 [Risperidone (Risperdal)]	93.6% and 101%	93.5%	94%	99.2%	100%	98.2%	98.8%	99%
C[C@H](Nc1ncnc2nc[nH]c12)c1cc2cccc(Cl)c2c(=O)n1-c1ccccc1 [Duvelisib (IPI-145, INK1197)]	93.1% and 95.6%	94.3%	67.6%	62.3%	50.2%	51.6%	28.7%	38%
O=C(O)COc1ccc(Br)cc1C=C1SC(=S)N(Cc2cccnc2)C1=O [Skp2 inhibitor C1 (SKPin C1)]	34.9% and 35.5%	35.5%	18.9%	18.6%	5.39%	2.44%	3.65%	9.12%
CCCCCCCCCC=O [Decyl aldehyde]	98.7% and 94.8%	106%	99.1%	101%	102%	105%	100%	111%
NC1(Cc2ccc(Cl)cc2)CCN(c2ncnc3[nH]ccc23)CC1	55.4% and 60.1%	50.8%	36.5%	35.1%	17.7%	17%	35.3%	30.9%
Cc1cc(O)cc(OC2OC(CO)C(O)C(O)C2O)c1 (stereo not given) [Orcinol glucoside]	104% and 100%	101%	97.5%	104%	102%	106%	108%	95.4%
O=C1c2ccccc2C(=O)c2c1ccc(O)c2O [Alizarin]	101% and 104%	101%	103%	99.5%	97%	102%	101%	93%
CC1Cc2ccccc2N1NC(=O)c1ccc(Cl)c(S(N)(=O)=O)c1 (stereo not given) [Indapamide (Lozol)]	108% and 105%	103%	106%	105%	106%	106%	114%	104%

Compound	cell viability (K562; SRSF2 genotype: SRSF2 P95H/wt)	cell viability (K562; SRSF2 genotype: SRSF2 wt/wt)	cell viability (MARIMO; SRSF2 genotype: SRSF2 P95H/wt)	cell viability (MARIMO; SRSF2 genotype: SRSF2 wt/wt)	cell viability (MOLM14; SRSF2 genotype: SRSF2 P95H/wt)	cell viability (MOLM14; SRSF2 genotype: SRSF2 wt/wt)	cell viability (OCI-AML2; SRSF2 genotype: P95H/wt)	cell viability (OCI-AML2; SRSF2 genotype: wt/wt)
Cn1cc(-c2ccc3c(c2)CCN3C(=O)Cc2cccc(C(F)(F)F)c2)c2c(N)ncnc21	37.6% and 52.8%	39.2%	60.5%	62.1%	16.1%	16%	26.3%	28.8%
O=C1CCc2cc(OCCCCc3nnnn3C3CCCCC3)ccc2N1 [Cilostazol]	97.9% and 98.4%	96.8%	103%	102%	100%	101%	109%	97.9%
COC(=O)c1ccc(O)c(C(=O)OC)c1 [Dimetghyl 4-Hydroxyisophthalate]	100% and 93.1%	99.4%	95.2%	98.7%	97.3%	100%	90%	96.6%
COc1cc2c(cc1OC)CC(=O)N(CCCN(C)C[C@H]1Cc3cc(OC)c(OC)cc31)CC2 [Ivabradine HCl (Procoralan)]	97.8% and 97.4%	93.7%	97.4%	109%	99.6%	106%	95.8%	107%
CN1C(=O)[C@@H](NC(=O)c2cc(Cc3ccccc3)on2)COc2ccccc21	105% and 100%	105%	98.9%	102%	110%	110%	99.6%	99.8%
CCOC(=O)N1CCC(CN(Cc2ccc(Cl)cc2)Cc2ccc([N+](=O)[O-])s2)C1 (stereo not given) [Stenabolic (SR9009)]	56% and 70.8%	63.4%	33.5%	25.5%	45.6%	41.9%	39.1%	41.4%
CC(C)COc1ccc(CNC(=O)N(Cc2ccc(F)cc2)C2CCN(C)CC2)cc1 [Pimavanserin]	0.6% and 0.64%	0.75%	2.06%	4.09%	0.25%	0.22%	0.22%	1.2%
O=C(O)[C@@]1(CCCCCCOc2ccc(Cl)cc2)CO1 [Etomoxir (Na salt)]	113% and 110%	115%	104%	110%	106%	108%	107%	96.8%
CC(C)CC(NC(=O)C(Cc1ccccc1)CC(O)C(Cc1ccccc1)NC(=O)OC(C)(C)C)C(=O)NC(Cc1ccccc1)C(N)=O (stereo not given)	106% and 109%	111%	106%	99.5%	108%	106%	112%	120%
Nc1[nH]c(=O)ncc1Br [5-Bromocytosine]	102% and 99.4%	105%	101%	103%	104%	105%	98.1%	108%
Cc1ccc(C(=O)O)c(O)c1 [4-Methylsalicylic acid]	107% and 102%	103%	108%	111%	99.7%	109%	99.3%	95.5%
COC1C(O)CC(=O)OC(C)CC=CC=CC(OC2CCC(N(C)C)C(C)O2)C(C)CC(CC=O)C1OC1OC(C)C(OC2CC(C)(O)C(O)C(C)O2)C(N(C)C)C1O (stereo not given) [spiramycin]	93.7% and 96.3%	108%	99.4%	102%	98%	103%	110%	96.7%
Cc1c(F)cc(C(=O)NC2CC2)cc1-c1ccc(C(=O)NCC(C)(C)C)cn1 [Losmapimod]	92% and 93.7%	97.8%	95.7%	103%	94.1%	100%	86.7%	95.5%
O=C(/C=C/c1cccc(S(=O)(=O)Nc2ccccc2)c1)NO [Belinostat (PXD101)]	1.83% and 15.8%	5.17%	8.17%	13.7%	0.86%	0.57%	2.66%	4.34%
Nc1ncnc2c1ncn2[C@@H]1O[C@H](CO)[C@@H](O)[C@@H]1O [Vidarabine monohydrate]	105% and 101%	110%	86%	98.5%	97.6%	103%	110%	119%
O=C(/C=C/c1ccc(O)c(O)c1)c1ccc(O)cc1O [Butein]	62% and 61%	76.8%	52.6%	64.7%	52.4%	47.8%	84.1%	77.8%
CC(C)OC(=O)C(C)(C)Oc1ccc(C(=O)c2ccc(Cl)cc2)cc1 [Fenofibrate (Tricor, Trilipix)]	80.4% and 86.4%	85.1%	79.2%	81.2%	93.7%	98.5%	67.1%	82.8%
CN[C@@H](C)C(=O)N[C@H](C(=O)N1CCC[C@H]1C(=O)Nc1snnc1-c1ccccc1)C1CCCCC1	98.6% and 96.3%	97.7%	101%	105%	89.6%	104%	102%	123%
Nc1ncnc2c1c(-c1cccc(OCc3ccccc3)c1)cn2C1CC(CN2CCCC2)C1 (stereo not given)	85.5% and 90.3%	88.4%	47.1%	40.6%	39.4%	55.1%	35.1%	41.8%
COc1ccc(C2CC(=O)c3c(O)cc(OC4OC(COC5OC(C)C(O)C(O)C5O)C(O)C(O)C4O)cc3O2)cc1OC (stereo not given) [Methyl-Hesperidin]	96.9% and 106%	97.8%	107%	114%	108%	107%	107%	104%
